Measured values published in ChEMBL document CHEMBL3988442, “University of Dundee, Small-Polar-MMV Screening Library” (2021).

molecular target: Chromo domain-containing protein 1 (Saccharomyces cerevisiae (strain ATCC 204508 / S288c) (Baker's yeast)) (UniProt P32657); assay: ScCHD-1 Enzyme Inhibition Assay; type: functional; parameters: scale not given: in the data most compounds retested in dose-response had high values; settings: 30 µM
Sequence (P32657 whole entry, the tested form may be a part): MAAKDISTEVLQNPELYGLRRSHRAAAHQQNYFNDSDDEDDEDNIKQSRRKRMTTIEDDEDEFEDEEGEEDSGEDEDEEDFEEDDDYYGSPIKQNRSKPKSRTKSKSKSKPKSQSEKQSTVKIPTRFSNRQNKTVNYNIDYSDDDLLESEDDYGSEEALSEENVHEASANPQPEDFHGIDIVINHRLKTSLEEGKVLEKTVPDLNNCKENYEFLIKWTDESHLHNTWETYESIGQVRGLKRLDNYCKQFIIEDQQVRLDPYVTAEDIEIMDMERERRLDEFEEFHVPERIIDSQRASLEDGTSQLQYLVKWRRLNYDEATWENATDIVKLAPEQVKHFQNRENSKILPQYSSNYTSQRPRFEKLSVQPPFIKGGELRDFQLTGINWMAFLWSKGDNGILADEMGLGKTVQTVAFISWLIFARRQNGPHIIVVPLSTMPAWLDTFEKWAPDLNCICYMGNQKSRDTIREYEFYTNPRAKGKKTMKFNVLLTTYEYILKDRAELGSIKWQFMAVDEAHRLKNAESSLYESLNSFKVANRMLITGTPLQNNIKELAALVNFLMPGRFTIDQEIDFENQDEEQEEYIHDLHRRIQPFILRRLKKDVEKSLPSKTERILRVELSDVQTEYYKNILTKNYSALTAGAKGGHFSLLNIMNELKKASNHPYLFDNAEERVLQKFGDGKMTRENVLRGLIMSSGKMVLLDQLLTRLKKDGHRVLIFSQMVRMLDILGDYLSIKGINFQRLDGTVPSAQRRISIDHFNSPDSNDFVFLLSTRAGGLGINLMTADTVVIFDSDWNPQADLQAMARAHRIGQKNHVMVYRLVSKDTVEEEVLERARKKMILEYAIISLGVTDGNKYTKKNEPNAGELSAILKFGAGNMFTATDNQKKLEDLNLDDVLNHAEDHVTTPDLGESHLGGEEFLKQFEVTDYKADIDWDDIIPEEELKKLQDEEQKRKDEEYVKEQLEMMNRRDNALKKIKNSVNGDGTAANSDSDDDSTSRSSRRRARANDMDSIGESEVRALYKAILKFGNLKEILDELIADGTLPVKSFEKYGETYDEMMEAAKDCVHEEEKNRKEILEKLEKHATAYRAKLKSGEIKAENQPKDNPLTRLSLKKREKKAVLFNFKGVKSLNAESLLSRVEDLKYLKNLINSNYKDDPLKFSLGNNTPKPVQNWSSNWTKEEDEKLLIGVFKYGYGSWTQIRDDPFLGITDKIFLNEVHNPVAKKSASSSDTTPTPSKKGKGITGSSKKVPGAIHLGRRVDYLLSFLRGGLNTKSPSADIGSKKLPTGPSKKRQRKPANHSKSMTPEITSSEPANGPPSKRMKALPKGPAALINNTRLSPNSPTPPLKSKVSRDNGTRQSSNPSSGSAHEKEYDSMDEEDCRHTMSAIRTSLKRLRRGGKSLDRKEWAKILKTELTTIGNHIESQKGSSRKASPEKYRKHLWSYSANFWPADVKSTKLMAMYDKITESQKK

**Q.** With `COc1ccc(CCN2CCCC(CN(C)Cc3ccc(C)o3)C2)cc1` (centres undefined) as the compound, how does the Percent Effect read?
**A.** 0.528%

**Q.** Which Percent Effect does the source give for `CC(C)(C(=O)NCC(N)=O)c1ccccc1F` here?
**A.** -1.29%

**Q.** How did the Percent Effect turn out when `COc1cc(C)c(C(C)NC(=O)Nc2nnc(C)s2)cc1OC` (centres undefined) was run?
**A.** -3.99%

**Q.** Which Percent Effect does the source give for `Cc1ccc(CN2CC[C@H]3[C@@H]2CCC(=O)N3CCN2CCCC2)s1` here?
**A.** -2.35%

**Q.** With `CS(=O)(=O)NC[C@@H]1OC[C@H]2CN(C(=O)c3ccc[nH]3)CC[C@H]21` as the compound, how does the Percent Effect read?
**A.** -2.84%

**Q.** `CC(C)OCCCNC(=O)CN1CCC(N2CCN(C)C2=O)CC1` was tested. Which Percent Effect did it give?
**A.** -6.17%

**Q.** `O=C(Cn1nc(-c2ccc(F)cc2)oc1=O)Nc1ccccc1` was tested. Which Percent Effect did it give?
**A.** -11.6%

**Q.** With `CNS(=O)(=O)c1cccc(C(C)NCc2nccn2C(C)C)c1` (centres undefined) as the compound, how does the Percent Effect read?
**A.** 2.31%

**Q.** For `Cc1cc(C)n(CC2CCCN2C(=O)c2cccc3[nH]ncc23)n1` (centres undefined), which Percent Effect is on record?
**A.** -3.25%

**Q.** How did the Percent Effect turn out when `CC1CCCN(Cc2c(C3CCOCC3)[nH]c3ncccc23)C1` (centres undefined) was run?
**A.** -12%

**Q.** How did the Percent Effect turn out when `CCCc1nc(CN2CCOC(CNc3cccnn3)C2)cs1` (centres undefined) was run?
**A.** -7.47%

**Q.** For `CN(C)C(=O)C1CN(Cc2c[nH]cn2)CCN(C2CCOCC2)C1` (centres undefined), which Percent Effect is on record?
**A.** -11.5%

**Q.** `CC(Oc1ccccc1C(F)(F)F)C(=O)NCC(N)=O` (centres undefined) was tested. Which Percent Effect did it give?
**A.** 2.04%

**Q.** With `CCn1cc(CN(C)S(=O)(=O)c2ccc(Cl)cc2)cn1` as the compound, how does the Percent Effect read?
**A.** -9.85%

**Q.** With `Cc1cnn(CC2CCCCN2C(=O)CN(C)C2CC2)c1` (centres undefined) as the compound, how does the Percent Effect read?
**A.** -24%

**Q.** `Cc1ccc(NC2CCN(C(=O)Cc3cccc(F)c3)CC2)nn1` was tested. Which Percent Effect did it give?
**A.** -10.9%

**Q.** How did the Percent Effect turn out when `O=C(NCCCN1CCOCC1)c1cc(-c2ccco2)[nH]n1` was run?
**A.** -2.57%

**Q.** With `CCc1ccc(S(=O)(=O)Nc2cc(C(=O)O)c(F)cc2F)s1` as the compound, how does the Percent Effect read?
**A.** -10.2%

**Q.** How did the Percent Effect turn out when `O=C(Nc1ccc(F)cc1)N1C[C@H]2CC[C@@H]1CN(Cc1cccnc1)C2` was run?
**A.** -5.73%

**Q.** With `CCC(C)NC(=O)Nc1ccc(CN2CCOC2=O)cc1` (centres undefined) as the compound, how does the Percent Effect read?
**A.** -1.28%

**Q.** How did the Percent Effect turn out when `Cc1cnc2c(S(=O)(=O)NCC3CCS(=O)(=O)C3)cccc2c1` (centres undefined) was run?
**A.** -10.9%

**Q.** For `Cn1ncc2c(=O)[nH]c(CN3CCCC3CC3CCCCC3)nc21` (centres undefined), which Percent Effect is on record?
**A.** -8.17%

**Q.** For `COc1cc(CNC(=O)c2c(C)noc2C(C)C)ccn1`, which Percent Effect is on record?
**A.** -10.2%

**Q.** `Cc1nc(C)n(CC2CN(CCc3ccncc3)CCO2)n1` (centres undefined) was tested. Which Percent Effect did it give?
**A.** -5.67%

**Q.** With `Nc1cc2c(nn1)CCN(C(=O)c1cccc3c1OCCO3)C2` as the compound, how does the Percent Effect read?
**A.** -10.5%

**Q.** `COc1cccc(CN2CCCCCC2c2cccs2)c1O` (centres undefined) was tested. Which Percent Effect did it give?
**A.** -5.25%

**Q.** For `CC(C)c1cc(NC(=O)CN2CCc3ccccc3C2)on1`, which Percent Effect is on record?
**A.** -12.1%

**Q.** How did the Percent Effect turn out when `Cc1cc(C[C@@H]2COC[C@H]2NCc2ccc(Br)s2)on1` was run?
**A.** -6.34%

**Q.** For `Cn1nc(C2CN(C(=O)c3cscn3)C2)c2nccnc21`, which Percent Effect is on record?
**A.** -18.2%

**Q.** With `Cc1cc(C)n(CC(=O)N2CCC(NS(=O)(=O)c3ccccc3)CC2)n1` as the compound, how does the Percent Effect read?
**A.** -3.29%

**Q.** Which Percent Effect does the source give for `Cc1ccccc1C(=O)CN1C(=O)c2ccccc2CS1(=O)=O` here?
**A.** 14.8%

**Q.** For `CCCS(=O)(=O)N1CCC(NC(=O)c2ccc(Cl)s2)CC1`, which Percent Effect is on record?
**A.** -3.77%

**Q.** For `COCC(c1cccc(C(F)(F)F)c1)N(C)C(=O)c1cc(C)n[nH]1` (centres undefined), which Percent Effect is on record?
**A.** -13%

**Q.** `Cc1nn(C)c(C)c1CCC(=O)N1CCCC1Cn1cccn1` (centres undefined) was tested. Which Percent Effect did it give?
**A.** 1.96%

**Q.** `CN(Cc1ccc(F)cc1)C(=O)NCc1nnc2n1CCCCC2` was tested. Which Percent Effect did it give?
**A.** -15%

**Q.** Which Percent Effect does the source give for `Cc1cc(CN2CCN(C(=O)NCc3nc(C)cs3)CC2)on1` here?
**A.** -3.29%

**Q.** How did the Percent Effect turn out when `COCCOc1ccc(NC(=O)C2CC(=O)N(C)C2)cn1` (centres undefined) was run?
**A.** -5.38%

**Q.** `Cc1cnn(CC2CCCN2C(=O)CCc2nc3ccccc3[nH]2)c1` (centres undefined) was tested. Which Percent Effect did it give?
**A.** -1.08%

**Q.** Which Percent Effect does the source give for `CCN(CC)C(=O)c1ccc(-c2ccsc2)nc1C` here?
**A.** -1.47%
